# Measured values from PubChem BioAssay (NCI).
# Compounds without any hit were thinned out: in the full panel of roughly 79,000, 15% have a hit. Unmarked numbers belong to inactive results. The source made the active and inactive calls. No stated cut-off is given here; in the data, active means growth inhibition above about 70%; inactive means the rest.
# Key:
# [1] = NCI Yeast Anticancer Drug Screen. Data for the rad50 strain (AID 155);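 further: 0% = growth of vehicle-only cultures of the same strain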; conditions: S. cerevisiae rad50 strain growth inhibition; at 50.0 µM; active compounds read high
# Procedure, shortened: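 Yeast carrying a defined DNA repair defect were exposed to test compounds, and growth was compared with vehicle-treated controls to give percent inhibition.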
# [2] = NCI Yeast Anticancer Drug Screen. Data for the mec2-1 strain (AID 157); conditions: S. cerevisiae mec2-1 strain, at 50.0 µM, active compounds read high
# Procedure, shortened: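 Strain: mec2-1 (DNA repair/cell cycle alteration). Compound exposure, then growth measured; inhibition expressed relative to vehicle.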
# [3] = NCI Yeast Anticancer Drug Screen. Data for the sgs1 mgt1 strain (AID 161);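 further: 0% = growth of cultures given vehicle only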; conditions: S. cerevisiae sgs1 mgt1 strain, at 50.0 µM, active compounds read high
# Procedure, shortened: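 Read-out: growth inhibition vs vehicle controls. Cells: mutant yeast strain deficient in DNA damage repair.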
# [4] = NCI Yeast Anticancer Drug Screen. Data for the cln2 rad14 strain (AID 165);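 further: 0% = growth equal to vehicle treated cultures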; conditions: S. cerevisiae cln2 rad14 strain, at 50.0 µM, active compounds read high
# Procedure, shortened: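 Compounds are applied to the cln2 rad14 yeast strain, and growth is then compared with that of vehicle-treated cultures to give inhibition.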
# [5] = NCI Yeast Anticancer Drug Screen. Data for the bub3 strain (AID 167); conditions: S. cerevisiae bub3 mutant strain, at 50.0 µM, active compounds read high
# Procedure, shortened: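 Compounds were applied to a genetically altered yeast strain carrying a cell-cycle control defect. Growth inhibition was scored against vehicle-treated controls.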
# [6] = NCI Yeast Anticancer Drug Screen. Data for the mlh1 rad18 strain (AID 175); conditions: S. cerevisiae mlh1 rad18 strain growth inhibition; at 50.0 µM; active compounds read high
# Procedure, shortened: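 Read-out is yeast growth inhibition, calculated against vehicle-only controls. The compound was applied to a strain engineered with DNA damage repair alterations.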
Compound,growth inhibition [1],growth inhibition [2],growth inhibition [3],growth inhibition [4],growth inhibition [5],growth inhibition [6]
CN1CSCC1C(=O)O (stereo not drawn),13%,-3.25%,-8.45%,-39.4%,-9.1%,11.8%
OC(NN=C1CCCC1)(C(F)(F)Cl)C(F)(F)Cl,-12.9%,-19.9%,-4.45%,-25.3%,-14.2%,9.15%
CCCn1c(C)nc2c(N)cc(C)cc21,-5.9%,-2.9%,-6.05%,-44.5%,-1.5%,-0.8%
C=CC(OC(=O)/C=C/C)OC(=O)/C=C/C,16.9%,0.85%,6.8%,12.6%,20.1%,21.6%
Nc1ccc(S(=O)(=O)c2cnc(N)s2)cc1,-4%,4.25%,27.8%,-3.25%,-11.2%,11.4%
C[n+]1ccccc1/C=C/c1csc2ccccc12,-0.85%,5.35%,4.75%,-11.8%,-0.6%,-3.8%
COCN(Cc1ccccc1)C[Si](C)(C)C,39.5%,2%,1.3%,-20%,14.2%,-9.6%
COc1ccc(-n2c(N)c(C#N)c(C#N)c2-c2ccccc2)cc1,7.85%,8.6%,-16.6%,-4.95%,-6.25%,-49.1%
CN1C(=O)C23CCCN2C(=O)C1(C)SC(=N)S3 (stereo not drawn),2.35%,7.6%,-2.55%,-45.4%,2%,4.95%
COc1ccc(/C=N\S(=O)(=O)c2ccc(OC)cc2)cc1,16.3%,13.7%,15.1%,8.8%,2.2%,0.5%
CCCC(=O)C(C)(C)C,18.2%,-12.4%,-35%,-41.5%,-22.1%,6.75%
O=C1C=CC(CCCCCn2ccc(=O)[nH]c2=O)C(=O)N1 (stereo not drawn),-8.25%,3.15%,14.7%,13.8%,-6.6%,-0.25%
COc1cc(-c2ccc(Nc3ccccc3C(=O)O)c(OC)c2)ccc1Nc1ccccc1C(=O)O,-4.45%,0.2%,1.05%,8.15%,3.8%,-11.9%
O=[N+]([O-])c1ccc(Cc2ncnc3c2ncn3C2OC(CO)C(O)C2O)cc1 (stereo not drawn),5.1%,-13.2%,-16.4%,-0.95%,2.15%,-18.9%
CC(=O)Nc1cc(CN2CCCCC2)c(O)c2ncccc12,-8.65%,-21.4%,-38.3%,-36%,-35.1%,-8.05%
CN(C)C=Nc1c(Br)cc(Br)c2nonc12,-26.7%,-31.1%,-32.5%,-23.8%,-22.9%,-8.45%
CC(C)CCCC(C)C1CCC2C3CC=C4CC(OP(=O)(N5CC5)N5CC5)CCC4(C)C3CCC12C (stereo not drawn),26.8%,1.4%,11.4%,19.3%,-4.1%,12.2%
Cn1c(=O)c2c(n(C)c1=O)n(C)c(=O)n2C,18.3%,8.25%,-18.9%,12.7%,1.85%,15.9%
c1ccc2[nH]c3c(N=NC4=NCCN4)c4ccccc4c-3nc2c1,-10.5%,-56.2%,10.1%,-5.85%,-15.3%,12.8%
CCc1c(Cl)c(Cl)c(Cl)c(Cl)c1Cl,2.95%,2.35%,4.15%,-42.5%,-2.9%,13.8%
O=C(N/N=C\c1cccnc1)Nc1ccc(N=Nc2ccccc2)cc1,12%,12.5%,-1.9%,-9.2%,11.9%,23.1%
CSc1nc2c(c(=O)[nH]1)CC(=O)N2,0.35%,-5.75%,-7.25%,-33.6%,-12.2%,-3.1%

Compound,growth inhibition [1],growth inhibition [2],growth inhibition [3],growth inhibition [4],growth inhibition [5],growth inhibition [6]
O=c1oc2ccccc2cc1CCBr,16.4%,11.4%,-6.1%,-3.3%,-9.2%,-8.05%
CC1N(/N=C/c2ccccc2)C(c2ccccc2)C(c2ccccc2)N1/N=C/c1ccccc1 (stereo not drawn),11.4%,15%,17.2%,5.3%,1.75%,6.25%
C=C(Cl)C(Cl)(CBr)CCC(Br)C(C)(C)Cl (stereo not drawn),20.6%,41%,51.5%,22.4%,42.6%,-22.8%
O=C1C=CC(=O)C1N=Nc1ccccc1,43.9%,19.1%,16.9%,18.3%,-3.15%,28.3%
CS(=O)(=O)N/N=C/C1C=CC=CC1 (stereo not drawn),-6.9%,0.7%,-6.25%,-24.4%,-12.2%,-26.6%
C[n+]1c(I)ccc2ccccc21,35%,36.5%,53.4%,15%,15.9%,36.3%
O=P(Nc1ccc(Cl)c(Cl)c1)(N1CCCCC1)N1CCCCC1,3.5%,-47.8%,-12.4%,-12.8%,2.45%,14.7%
O=S(=O)(O)c1ccc(O)c2ncccc12,20.2%,16.4%,23.6%,21.4%,12.1%,25.9%
CCN(CC)CCCC(C)Nc1c2cc(OC)cc(C)c2nc2c(C)c(Cl)ccc12 (stereo not drawn),21.6%,50.6%,13.8%,19.2%,4.35%,29.4%
COc1ccc2c(c1)C1CCCCC1SCC2=O (stereo not drawn),1%,7.4%,-1.9%,-10.9%,15.8%,-15.3%
CC(=O)NCC1CCCO1 (stereo not drawn),2.65%,-18.6%,-20.4%,3.85%,3.75%,-5.9%
COc1cc(C(=O)O)ccc1OS(=O)(=O)O,-17.4%,-62.5%,-10.7%,-21.6%,-11%,-31.3%
CC(C)CCN(C(=O)CCl)c1ccccc1,59%,32.6%,52.4%,15.1%,33.5%,63.8%
Cc1c(C)c(C)c(CN2CC(=O)c3ccccc3C2=O)c(C)c1C,18%,13.7%,4%,14.1%,10.6%,15.5%
CN(C)c1ccc(/C=C/C=C/C(=O)c2ccccc2)cc1,-5.35%,16.2%,-0.1%,5.55%,-13.8%,-7.4%
O=C1c2cccnc2C(=O)C2CC3=C(CCCC3)CC12 (stereo not drawn),97.9% (active),97.4% (active),96.9% (active),88.2% (active),97.4% (active),98.5% (active)
NNC(=O)Sc1ccccc1,-14.8%,9.65%,-12.8%,-31.9%,-12.3%,-0.45%
O=C(NC(=O)c1c(F)cccc1F)Nc1nc2c(Cl)cccc2s1,21.4%,14.7%,10.1%,-4.9%,-6.55%,17.6%
CN(CC(=O)NC(=O)c1ccccc1)Cc1ccccc1,-1.7%,-9.25%,3.95%,-37%,3.55%,-7.8%
CNc1ncn(-c2c(C)cccc2C)c(=O)n1,-2.5%,-3.6%,8.85%,-15.8%,-2.65%,4.05%
CC(C)(C)/[N+]([O-])=C/C1(C2(/C=[N+](\[O-])C(C)(C)C)Cc3ccccc3C2=O)Cc2ccccc2C1=O (stereo not drawn),29.8%,3.75%,3.05%,15.6%,7.15%,31.9%
